# Test results published in the supplement of paper PMC8728848.
# About 410 targets per protein were measured; listed, in parts, are those with the strongest signals and a random draw of the rest.
# B1: TAL6-4LysM (Trichoderma atroviride) (protein)
# chain: AADSIPSISPTGIITPTPTQSGMVSNCNKFYDVHSNDGCSAIASSQHVDLSSLYKWNPAIKTDCSGLQASVYVCIGILTTSMSTTSKLPTTTSKPSTTSKPPTGITTPTPTQSGMVKNCNKFYDVHSGDGCSAIASSQKVNLSSFYLWNPAVKTDCSGLQASVFVCIGTLTTSMSTTTSKLPTTTSKPSTTSKPPTGIITPTPTQNGMVKNCNKFYDVHSGDGCSAIASSQKVNLSSFYLWNPAVKTDCSGLQASVFVCVGTATTTTAAGITTPTPTQSGMVSGCNKFYDVHAGDGCSAIASSQKIALSSLYKWNPAVKTDCSGLQASVYICIGVGNAAAARVTGALEQKLISEEDLNSAVDHHHHHH
# Columns and labels:
# Assay in all cases: glycan array binding signal (z-score within array); higher = stronger binding
# Conditions in all cases: glycan notation: IUPAC condensed, linker removed
# [1] = target: Fuc(a1-2)Gal(b1-3)GalNAc(b1-3)Gal
# Procedure, shortened: (§1)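 Glycan array binding is given as a within-array Z-score, which can be read as non-binding when negative. The arrays, 3228 of them, came from the Consortium for Functional Glycomics database and were retained only where the protein sequence was available. Z-scores were averaged across arrays of the same protein sequence at different concentrations or buffers and across linkers.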
# [2] = target: Fuc(a1-2)Gal(b1-3)GalNAc(b1-3)Gal(a1-4)Gal(b1-4)Glc
# Procedure, shortened: as §1
# [3] = target: Fuc(a1-2)Gal(b1-3)GlcNAc6S
# Procedure, shortened: as §1
# [4] = target: Fuc(a1-2)Gal(b1-4)GlcNAc(b1-3)Gal(b1-4)GlcNAc
# Procedure, shortened: as §1
# [5] = target: Fuc(a1-2)Gal(b1-4)GlcNAc(b1-3)GalNAc
# Procedure, shortened: as §1
# [6] = target: Fuc(a1-2)Gal(b1-4)[Fuc(a1-3)]GlcNAc(b1-3)Gal(b1-4)[Fuc(a1-3)]GlcNAc(b1-3)Gal(b1-4)[Fuc(a1-3)]GlcNAc
# Procedure, shortened: as §1
# [7] = target: Fuc(a1-2)Gal6S(b1-4)Glc6S
# Procedure, shortened: as §1
# [8] = target: Fuc(a1-2)[Gal(a1-3)]Gal(b1-3)GlcNAc
# Procedure, shortened: as §1
# [9] = target: Fuc(a1-2)[Gal(a1-4)]Gal(b1-4)GlcNAc
# Procedure, shortened: as §1
# [10] = target: Fuc(a1-2)[GalNAc(a1-3)]Gal(b1-4)GlcNAc(b1-3)Gal(b1-4)GlcNAc(b1-3)Gal(b1-4)GlcNAc
# Procedure, shortened: as §1
# [11] = target: Fuc(a1-2)[GalNAc(a1-3)]Gal(b1-4)GlcNAc(b1-3)[Fuc(a1-2)[GalNAc(a1-3)]Gal(b1-4)GlcNAc(b1-6)]GalNAc
# Procedure, shortened: as §1
# [12] = target: Fuc(a1-3)[Gal(b1-4)]Glc6S
# Procedure, shortened: as §1
# [13] = target: Fuc(a1-3)[Gal(b1-4)]GlcNAc(b1-3)GalNAc
# Procedure, shortened: as §1
# [14] = target: Fuc(a1-3)[Gal(b1-4)]GlcNAc(b1-6)GalNAc
# Procedure, shortened: as §1
# [15] = target: Fuc(a1-3)[GalNAc(b1-4)]GlcNAc
# Procedure, shortened: as §1
# [16] = target: Gal(a1-4)GlcNAc
# Procedure, shortened: as §1
# [17] = target: Gal(b1-2)Gal
# Procedure, shortened: as §1
# [18] = target: Gal(b1-3)Gal(b1-4)GlcNAc
# Procedure, shortened: as §1
# [19] = target: Gal(b1-3)GalNAc(a1-3)[Fuc(a1-2)]Gal(b1-4)Glc
# Procedure, shortened: as §1
# [20] = target: Gal(b1-3)GlcNAc(b1-3)GalNAc
# Procedure, shortened: as §1
# [21] = target: Gal(b1-3)GlcNAc6S
# Procedure, shortened: as §1
# [22] = target: Gal(b1-3)[GlcNAc(b1-6)]GalNAc
# Procedure, shortened: as §1
# [23] = target: Gal(b1-4)Glc6S
# Procedure, shortened: as §1
# [24] = target: Gal(b1-4)GlcNAc(b1-2)Man(a1-3)[GlcNAc(b1-4)][Gal(b1-4)GlcNAc(b1-2)Man(a1-6)]Man(b1-4)GlcNAc(b1-4)GlcNAc
# Procedure, shortened: as §1
# [25] = target: Gal(b1-4)GlcNAc(b1-2)[Gal(b1-4)GlcNAc(b1-4)]Man(a1-3)[Gal(b1-4)GlcNAc(b1-2)Man(a1-6)]Man(b1-4)GlcNAc(b1-4)GlcNAc
# Procedure, shortened: as §1
# [26] = target: Gal(b1-4)GlcNAc(b1-3)Gal(b1-3)GlcNAc
# Procedure, shortened: as §1
# [27] = target: Gal(b1-4)GlcNAc(b1-3)Gal(b1-4)GlcNAc(b1-2)Man(a1-3)[Gal(b1-4)GlcNAc(b1-3)Gal(b1-4)GlcNAc(b1-2)Man(a1-6)]Man(b1-4)GlcNAc(b1-4)[Fuc(a1-6)]GlcNAc
# Procedure, shortened: as §1
# [28] = target: Gal(b1-4)GlcNAc(b1-3)Gal(b1-4)GlcNAc(b1-3)Gal(b1-4)GlcNAc(b1-3)Gal(b1-4)GlcNAc(b1-3)Gal(b1-4)GlcNAc(b1-2)Man(a1-3)[Gal(b1-4)GlcNAc(b1-3)Gal(b1-4)GlcNAc(b1-3)Gal(b1-4)GlcNAc(b1-3)Gal(b1-4)GlcNAc(b1-3)Gal(b1-4)GlcNAc(b1-2)Man(a1-6)]Man(b1-4)GlcNAc(b1-4)GlcNAc
# Procedure, shortened: as §1
# [29] = target: Gal(b1-4)GlcNAc(b1-3)Gal(b1-4)GlcNAc(b1-6)[Gal(b1-3)]GalNAc
# Procedure, shortened: as §1
# [30] = target: Gal(b1-4)GlcNAc(b1-3)[Gal(b1-4)GlcNAc(b1-6)]Gal(b1-4)GlcNAc
# Procedure, shortened: as §1
binder,measurement,setting,value
B1,glycan array binding signal (z-score),[1],-0.335
same,glycan array binding signal (z-score),[2],-1.13
same,glycan array binding signal (z-score),[3],1.83
same,glycan array binding signal (z-score),[4],0.858
same,glycan array binding signal (z-score),[5],-0.49
same,glycan array binding signal (z-score),[6],0.899
same,glycan array binding signal (z-score),[7],-0.234
same,glycan array binding signal (z-score),[8],-0.6
same,glycan array binding signal (z-score),[9],2.32
same,glycan array binding signal (z-score),[10],-0.51
same,glycan array binding signal (z-score),[11],-0.157
same,glycan array binding signal (z-score),[12],0.195
same,glycan array binding signal (z-score),[13],-0.606
same,glycan array binding signal (z-score),[14],-0.062
same,glycan array binding signal (z-score),[15],3.19
same,glycan array binding signal (z-score),[16],2.59
same,glycan array binding signal (z-score),[17],0.734
same,glycan array binding signal (z-score),[18],2.92
same,glycan array binding signal (z-score),[19],-0.473
same,glycan array binding signal (z-score),[20],0.663
same,glycan array binding signal (z-score),[21],3.15
same,glycan array binding signal (z-score),[22],2.39
same,glycan array binding signal (z-score),[23],-0.334
same,glycan array binding signal (z-score),[24],-0.532
same,glycan array binding signal (z-score),[25],3.53
same,glycan array binding signal (z-score),[26],-0.823
same,glycan array binding signal (z-score),[27],-0.014
same,glycan array binding signal (z-score),[28],-0.74
same,glycan array binding signal (z-score),[29],1.17
same,glycan array binding signal (z-score),[30],0.074
